Results from PubChem BioAssay AID720569 (National Center for Advancing Translational Sciences (NCATS), 2013).
Some of the results follow. Results filed as inconclusive are left out. Calls of active or inactive are those of the source. Calls follow the shape of the dose curve; as a rule, active = well fitted inhibition curve with a large enough effect; inconclusive = small, poorly fitted or top-dose-only effect; inactive = no such curve, though single readings can be large or run the other way.

The compounds below were run on pyruvate kinase (Trypanosoma brucei) (assay: qHTS of Trypanosoma Brucei Inhibitors: Confirmatory Assay for Cherry-picked Compounds). Settings: recombinant TbPYK, Kinase-Glo ATP luminescence; series mostly up to 76.9 µM; activity change, negative = inhibition: at the top concentration.
Text: Members of the Trypanosomatidae family of parasitic protozoans cause a spectrum of diseases throughout the tropical and subtropical world. Sleeping sickness, caused by two subspecies of Trypanosoma brucei, is endemic to areas of sub-Saharan Africa, while Chagas' disease, a manifestation of Trypanosoma cruzi infection, is prevalent throughout Central and South America. In addition, many species of Leishmania are responsible for a range of cutaneous and visceral diseases, causing ulcers, destructive lesions and kalaazar, a lethal infection of the viscera. These diseases cause severe public health and economic burdens on populations that are often already caught in a tragic cycle of poverty, poor nutrition and disease. Collectively, parasites of the trypanosomatid family infect 30 million people worldwide (~500 million live in endemic areas), and account for ~130K deaths annually. Existing treatments have developed little in the past 50 years, and suffer from toxicity, poor efficacy and resistance; the goal of this project is to develop lead drugs that will be suitable for entry into pre-clinical trials. […] Glycolysis in axenically cultured T. cruzi, representing the intracellular pathogenic stage, is also essential for these parasites. {Engel, 1987} This project aims to discover and optimize selective inhibitors of the glycolytic enzyme pyruvate kinase (PYK) from Trypanosoma brucei, the parasite that causes sleeping sickness. […] Trypanosomatid PYKs show significant differences from their human counterparts including only 47-50% sequence identity and different allosteric and activation properties.{Callens, 1992} To this end, a qHTS was done against the MLSMR to discover inhibitors. NIH Molecular Libraries Probe Production Network [MLPCN] NIH Chemical Genomics Center [NCGC] Grant: MH095452 PI Name: Malcolm Walkinshaw, University of Edinburgh
Two uL of TbPYK/substrate buffer (columns 1-3, 5-48) are dispensed into Greiner white solid bottom 1536-well assay plates; column 4 receives only TEA buffer as 0x TbPYK controls. Compounds are then transferred via Kalypsys pin tool equipped with 1536-pin array (10 nL slotted pins, V&P Scientific, San Diego, CA). Following addition of compound, 2 uL of ADP (130 uM final concentration, all columns) is added to initiate the reaction. The plates are then incubated at room temperature for 45 minutes. Kinase-Glo Plus reagent is added (3 uL) and plates incubated for 10 minutes, before being transferred to a ViewLux high-throughput CCD imager (PerkinElmer) wherein single end-point measurements of luminescence are acquired using a clear filter. All reagents are diluted in an assay buffer consisting of 50 mM TEA (pH 7.2), 100 mM KCl, 10 mM MgCl2, 0.05% BSA and 0.01% Tween-20. All screening operations will be performed on a fully integrated robotic system (Kalypsys, San Diego, CA) containing one RX-130 and two RX-90 anthropomorphic robotic arms (Staeubli, Duncan, SC). Library plates will be screened starting from the lowest and proceeding to the highest concentration. Vehicle-only plates, with DMSO being pin-transferred to columns 5-48, will be inserted uniformly at the beginning and the end of each library in order to monitor and record any shifts in the background, which can be affected by reagent dispensers or loss in enzyme activity over time. Screening data will be corrected, normalized, and concentration-effect relationships will be derived by using publicly-available curve fitting algorithms developed in-house (http://ncgc.nih.gov/pub/openhts).
% is scaled to controls: 0 for no effect and ±100 for the full control effect; potency is read from the fitted curve at half-maximal effect.
Also: nearly all actives have a fitted effect of over 70% in size.

Potency, active:
N#Cc1c(N2CCCCC2)nc(N)c2c(N)nc(SCC(=O)O)cc12 31.6 µM
c1ccc(-c2nnc3n2NC(c2ccc4c(c2)OCO4)S3)cc1 (centres undefined) 0.0708 µM
O=C(CCCCCn1c(=S)[nH]c2ccsc2c1=O)NC1CCCCC1 14.1 µM
Oc1c(CN2CCOCC2)ccc(CN2CCOCC2)c1O 20 µM
Cc1nc2ccc(S(=O)(=O)NCC(=O)O)cc2s1 6.31 µM
O=C(CN1CCN(c2ccc(O)cc2)CC1)Nc1ccc(-c2ccccc2)cc1 28.2 µM
O=C1C=CC(=O)N1c1ccc(N2CCCCC2)cc1 7.08 µM
CC(=O)N1CC[n+]2c(-c3ccc([N+](=O)[O-])cc3)csc21 1.78 µM
O=c1[nH]c2ccccc2n2c(-c3ccccc3)nnc12 0.126 µM
C=CCn1c(=S)[nH]c2scc(-c3ccco3)c2c1=O 14.1 µM
O=C(CSc1ccc(-c2ccco2)nn1)Nc1cccc(F)c1 15.8 µM
CN(c1ccccc1)S(=O)(=O)c1cccc(NC(=O)Cc2ccc(Cl)cc2)c1 6.31 µM
O=c1ccc2c(-c3ccccc3S(=O)(=O)O)c3ccc(O)c(O)c3oc-2c1O 8.91 µM
Cc1cccc(-n2c(N)c(C(=O)N3CCN(C)CC3)sc2=S)c1 1 µM
COc1cc(C2CC(=O)N3CN(Cc4ccccc4)CSC3=C2C#N)ccc1OCc1ccccc1 (centres undefined) 0.126 µM
Cc1nonc1C(=O)N/N=C/c1ccc(O)cc1 15.8 µM
Cc1ccc(C)c2c1cc(C)c1nnc(SCC(=O)Nc3cccc(C(=O)O)c3)n12 2.24 µM
NC(=O)c1c(Nc2nc3c(F)cccc3s2)sc2c1CCCC2 4.47 µM
Cc1ccc(/C=C/C(=O)Nc2ccc([N+](=O)[O-])c(NC(=O)/C=C/c3ccc(C)o3)c2)o1 17.8 µM
O=C(CN1CCN(c2ccc(O)cc2)CC1)Nc1cc(S(=O)(=O)N2CCOCC2)ccc1Cl 14.1 µM
CSc1c(SCc2ccccc2)cnn(Cc2ccccc2)c1=O 17.8 µM
COCCNC(=O)Nc1ccc2nc(-c3ccco3)c(-c3ccco3)nc2c1 11.2 µM
COc1cccc(C(=O)Nc2ccc(N3CCCC3)cc2)c1 20 µM
O=C(Nc1ccc(S(=O)(=O)N2CCOCC2)cc1)c1ccc2ncsc2c1 10 µM
Cc1cc(C2=NNC(=Nc3ccc(S(=O)(=O)N4CCOCC4)cc3)SC2)c(C)n1CC1CCCO1 (centres undefined) 11.2 µM
Cc1cc(C#N)c(SCC(N)=O)nc1-c1ccc(F)cc1 2.82 µM

Activity change, negative = inhibition, inactive:
Cc1c(C)c(C)c(S(=O)(=O)N2CCC3(CC2)OCCO3)c(C)c1C 5.05%
COc1ccc(Cc2nnc(NS(=O)(=O)Cc3ccccc3)s2)cc1 -17.7%
COC(=O)/C=C\C(=O)Nc1cccc([N+](=O)[O-])c1 -92%
